Assay outcomes from PubChem.
Most compounds without a hit are left out; they make up all but 2.8% or so of the library.
PI5P4Ka inh = qHTS for Inhibitors of phosphatidylinositol 5-phosphate 4-kinase (PI5P4K); max response, %; PI5P4Kalpha enzyme, ADP-Glo luminescence, 60 min; stronger effect = lower value; Phosphatidylinositol 5-phosphate 4-kinase type-2 alpha (Homo sapiens), P48426; AID 652105, 2013; 330,000 compounds, 1.2% hits; active means max response of -50% or lower; inconclusive means between -30% and -50%; inactive means -30% or higher; further: value at the top dose of about 77 µM
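Human PI5P4Kalpha with substrate in 0.038 M HEPES pH 7.4, 0.28 mM EGTA, 0.1% CHAPS, 5% DMSO; reaction started with 5 microM ATP (final), 60 min at room temperature. ADP formed read by ADP-Glo luminescence.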
POLI inh = qHTS for Inhibitors of Polymerase Iota. DNA polymerase iota (Homo sapiens), Q9UNA4. Pol iota fluorescent replication assay, 10 min. Potency, µM (top dose mostly 115 µM), hits mostly inhibitors. 390,000 compounds, 1% hits. AID 588590, 2011
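Pol iota at 10 nM preincubated 15 min with compounds at room temperature; reaction started with fluorescent substrate, 50 nM final. Fluorescence read kinetically at 0 and 10 min; buffer-only wells as negative control.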
Pol kappa inh-1 = qHTS for Inhibitors of Polymerase Kappa; DNA polymerase kappa (Homo sapiens), Q9UBT6; purified Pol kappa, fluorescent DNA synthesis assay, 10 min; Potency, µM (series often up to 107 µM), most hits filed as inhibitors; 400,000 compounds, 0.53% hits; AID 588579, 2011
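Readout: fluorescence, taken kinetically at 0 and 10 min. Conditions: 10 nM Pol kappa, 15 min RT compound preincubation, 50 nM substrate final. Controls: enzyme-free buffer wells.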
Pol eta inh-1 = qHTS for Inhibitors of Polymerase Eta. recombinant Pol eta, fluorescent DNA replication assay. Potency, µM (doses to about 114 µM), usual class: inhibitors. 390,000 compounds, 1.2% hits
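Fluorescent replication assay: 50 nM final substrate added after a 15 min room-temperature compound preincubation with 10 nM enzyme. Signal taken at 0 min and again at 10 min.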
Pol beta inh = qHTS Assay for Inhibitors of DNA Polymerase Beta. P06746. Pol beta primer extension/strand displacement, fluorescence kinetic. Potency, µM (series often up to 114 µM), hits mostly inhibitors. 340,000 compounds, 1.3% hits. AID 485314, 2010
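Enzyme-only controls used 10 nM Pol beta; buffer lacking enzyme served as negative control. Compound preincubated 15 min, then 50 nM substrate added; 0 and 10 min reads at room temperature.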
WRN helicase inh = qHTS for Inhibitors of WRN Helicase; Bifunctional 3'-5' exonuclease/ATP-dependent helicase WRN (Homo sapiens), Q14191; WRN helicase unwinding, fluorescent forked duplex, kinetic; 360,000 compounds, 0.46% hits; Potency, µM (highest dose often 114 µM), hits mostly inhibitors; further: nearly all actives have a fitted effect of over 55% in size
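Primary qHTS, 1536-well format. 20 nM WRN + compound, 15 min RT; start with 100 nM forked fluorophore/quencher duplex, 2 mM ATP (final); kinetic read ex 525/em 598 nm.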
GALK inh confirm = Confirmation Assay for Inhibitors of Human Galactokinase (GALK). shares compounds with Pol eta inh-1. purified GALK, Kinase-Glo ATP depletion luminescence. Potency, µM (highest dose often 115 µM), hits mostly inhibitors. 150 compounds, 70% hits. AID 2015, 2009
Target sequence (P51570 whole entry, looked up): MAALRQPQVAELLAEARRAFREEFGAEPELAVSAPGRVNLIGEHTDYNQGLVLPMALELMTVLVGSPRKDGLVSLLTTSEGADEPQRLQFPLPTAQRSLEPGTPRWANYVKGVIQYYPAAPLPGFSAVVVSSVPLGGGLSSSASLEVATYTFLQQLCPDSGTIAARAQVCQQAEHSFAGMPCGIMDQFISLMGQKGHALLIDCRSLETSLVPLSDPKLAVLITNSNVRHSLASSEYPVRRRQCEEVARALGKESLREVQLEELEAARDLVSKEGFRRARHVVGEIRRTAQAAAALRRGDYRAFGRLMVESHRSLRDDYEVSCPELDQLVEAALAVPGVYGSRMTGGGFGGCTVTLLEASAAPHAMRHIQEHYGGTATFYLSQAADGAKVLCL
GALK redox cs = Confirmatory Assay for Inhibitors of Human Galactokinase (GALK): Phenol-HRP redox assay counterscreen; shares compounds with Pol eta inh-1; Phenol red-HRP H2O2 redox cycling, absorbance 600 nm; Potency, µM (series often up to 115 µM), most hits filed as inhibitors; 150 compounds, 40% hits
HEK293 viability = Secondary Assay for Inhibitors of Human Galactokinase (GALK): HEK-293 Cell Viability Assay; shares compounds with Pol eta inh-1; HEK-293 viability, ATP luminescence (CellTiter-Glo), 24/48 h; Potency, µM (doses to about 46.1 µM), most hits filed as inhibitors; 170 compounds, 10% hits; AID 2547, 2010
Pol kappa inh-2 = qHTS for Inhibitors of Polymerase Kappa: Confirmatory Assay for Cherry-picked Compounds. AID 720501, 2013. 920 compounds, 76% hits. purified Pol-kappa, fluorescent strand-displacement substrate. shares compounds with Pol eta inh-1. Potency, µM, hits mostly inhibitors
Pol eta inh-2 = qHTS for Inhibitors of Polymerase Eta: Confirmatory Assay for Cherry-picked Compounds; Potency, µM, most hits filed as inhibitors; Pol eta primer extension, TAMRA/BHQ fluorescence, 10 min; AID 720502, 2013; 2,600 compounds, 64% hits; shares compounds with Pol eta inh-1
A number is an active result; . = inactive; ? = inconclusive; / = no result shown; ! = a repeat was not active; [ ] = another dose, or the depositor's remark. Unless noted, the call rests on the fitted dose curve; in most records, active means well fitted curve in the direction sought with a large enough effect; inconclusive means small, poorly fitted or top-dose-only effect, or another doubt; inactive means no such curve, though single readings can be large; an effect the other way counts as inactive or inconclusive.

SMILES	PI5P4Ka inh	POLI inh	Pol kappa inh-1	Pol eta inh-1	Pol beta inh	WRN helicase inh	Pol eta inh-2	others
COc1cccc(CNC(=O)CCc2c(C)nn(-c3ccc(N4CCCC4)nn3)c2C)c1	/	.	.	.	.	/	/
CNC(=O)c1c[nH]c2ccc(S(=O)(=O)Nc3cccc(Cl)c3C)cc2c1=O	/	?	?	?	32µM	/	?	Pol kappa inh-2=21
O=C(O)c1cc(C(=O)O)cc(N2C(=O)CSC2=S)c1	.	22µM	89µM	?	.	.[11.6 µM]	30	Pol kappa inh-2=?
O=C(CSc1nc2ccsc2c(=O)n1Cc1ccc(C(=O)O)cc1)NCc1ccco1	.	?	.	45µM	.	.	?
N#Cc1cccc(C(=O)Nc2ccc(S(=O)(=O)Nc3nccs3)cc2)c1	.	.	.	.	/	.	/
O=C(O)c1cccc(-n2cccc2/C=C2/NC(=O)N(Cc3ccccc3F)C2=O)c1	.	31.6µM	?	20µM	10µM	.[11.6 µM]	?
CO/N=C(/C(=O)N[C@@H]1C(=O)N2C(C(=O)O)=CCS[C@H]12)c1csc(N)n1	/	/	.[19.4 µM]	/	/	/	/
Cc1ccc(-c2csc3ncn(CC#N)c(=O)c23)cc1C	-91.2	28.2µM	79.4µM	20µM	31.6µM	.[11.6 µM]	53.6	Pol kappa inh-2=59.7
COC(=O)C1=C(C)N=C2SC(C#N)=C(N)N2C1c1ccc(OC)cc1 (stereo not drawn)	.	.	.	.	.	.	/
COc1cc(CN2CCCC(C(=O)c3ccccc3SC)C2)cc(OC)c1 (stereo not drawn)	.	.	.	.	.	.	/
O=C(CCN1C(=O)/C(=C/c2cccs2)SC1=S)Nc1ccc(C(=O)O)cc1	.	?	.	45µM	32µM	.[11.6 µM]	/	Pol kappa inh-2=75
Cc1onc(-c2ccccc2)c1NC(=O)OC(C)c1cccnc1 (stereo not drawn)	.	/	/	.	/	.	/
CCOC(=O)Cc1csc(NC(=O)NC2(C(F)(F)F)Oc3cc(Cl)c(Cl)cc3O2)n1	.	.	20µM	.	.	.	/	Pol kappa inh-2=10.6
CCOc1cccc(=O)c2c(C)n(-c3ccc(C(=O)O)cc3)c(C)c12	.	?	?	28.2µM	22.4µM	?	26.9
O=C(CN1C(=O)S/C(=C\c2cccn2-c2ccc(C(=O)O)cc2)C1=O)Nc1ccc(F)cc1	/	/	/	/	/	/	30.1
CCC1=NN2C(=N)/C(=C\c3cccn3-c3cccc(Cl)c3)C(=O)N=C2S1	.	?	.	32µM	22µM	.[11.6 µM]	?
CN(C)c1ccc(NC(=O)CSCc2nc3c(nnn3Cc3ccc(F)cc3)c(=O)[nH]2)cc1	/	28µM	?	50µM	28µM	.	?
Cc1ccc(S(=O)(=O)NN2C(=O)/C(=C\c3ccc(Cl)cc3)SC2=S)cc1	.	?	.	40µM	.	?	24
CC(C)N1CCc2c(sc(NC(=O)c3nc4ccccc4s3)c2C(N)=O)C1	.	.	.	.	.	.	/
CN(C)S(=O)(=O)c1ccc(C(=O)OCc2nnc(-c3ccccc3)o2)cc1	.	.	.	.	.	.	/
CCOc1ccc(-c2ccc(/C=C3/C(=N)N4C(C)=CSC4=NC3=O)o2)c([N+](=O)[O-])c1	-59	40µM	?	14µM	35µM	?	?
COc1ccc(/C=C2\SC(=S)N(c3cccnc3)C2=O)cc1	.	.	.	.	.	.	/
COc1ccc(OC)c(NC(=O)CSc2nc3n[nH]c(C)c3c(=N)n2-c2cccc(Cl)c2C)c1	.	.	.	.	.	.	/
CCc1nn(CC(=O)NC2CC2)c(=O)c2cc3ccccc3n12	/	.	.	.	.	/	/
COc1ccc(C(=O)NCC(c2ccco2)N2CCc3ccccc32)c(OC)c1 (stereo not drawn)	.	.	.	.	/	.	/
SMILES	PI5P4Ka inh	POLI inh	Pol kappa inh-1	Pol eta inh-1	Pol beta inh	WRN helicase inh	Pol eta inh-2	others
O=C1CCCC2=C1C1(CCC1)N=C(Nc1nc3ccccc3o1)N2	/	/	/	/	/	/	/	HEK293 viability=.
Nc1c(C(=O)Nc2cccc(C(=O)O)c2)sc2nc3c(cc12)CCCC3	.	.	.	?	.	.[11.6 µM]	?	Pol kappa inh-2=21
C/C(N)=C(/C#N)C(=O)COC(=O)C1Cc2ccccc2CN1S(C)(=O)=O (stereo not drawn)	-59!	22µM	?	20µM	40µM	.	67
O=C(O)CCCCCn1c(SCC(=O)c2ccc(O)c(O)c2)nc2ccsc2c1=O	.	?	?	2.8µM	40µM	?	17	Pol kappa inh-2=7.5
COc1ccc(Br)cc1/C=N/NC(=O)c1cc(OC)c(OC)c(OC)c1	.	.	.	.	.	.	/
Oc1ccc(/C=N/NC(=S)Nc2cccnc2)cc1	.	.	.	.	.	.	/
O=C1CCCC2=C1C1(CCCCC1)N=C(Nc1nc3ccccc3o1)N2	/	.	.	.	.	.	/	GALK inh confirm=17µM;GALK redox cs=.;HEK293 viability=.
Cc1ccc(OCCC(=O)O)cc1	.	?	?	56µM	.	.	?
CC(=O)Oc1ccc(-c2nc(-c3ccccc3)no2)cc1	/	.	.	/	/	/	/
CCOC(=O)C1=C(COC(=O)COc2ccccc2C=O)NC(=O)NC1C (stereo not drawn)	.	?	?	12.6µM	/	.	75.7
C=CCc1cccc2cc(-c3nc4ccc(C)cc4[nH]3)c(=O)oc12	/	?	.	/	.	/	/
O=C(CCN1C(=O)/C(=C\c2cccs2)SC1=S)Nc1ccc(C(=O)O)cc1	.	?	?	56.2µM	.	.[11.6 µM]	?
CC(=O)c1cccc(NC(=O)CN2C(=O)c3ccccc3C2=O)c1	.	.	.	.	.	.	/
Cn1c(=O)n(-c2cccc(Cl)c2)c(=O)c2sc3ccccc3c21	/	.	.	.	.	/	/
